Screens from PubChem.
USP8 inh = inhibitors of human USP8 deubiquitinase | inhibition, % at 20 µM | purified USP8, Ub-rhodamine cleavage fluorescence, 30 min | hit rate 4.2% among 47,000
USP7 inh = blocks human USP7 ubiquitin-rhodamine cleavage; Q93009; purified USP7, Ub-rhodamine cleavage fluorescence; inhibition, % at 20 µM; hit rate 0.3% among 47,000
USP17 inh = human USP17-like deubiquitinase inhibition | hit rate 6.5% among 47,000 | inhibition, % at 50 µM | A8MUK1 | purified USP17, Ub-rhodamine cleavage fluorescence, 3 h
USP28 block = human USP28 deubiquitinase inhibition | purified USP28, Ub-rhodamine cleavage fluorescence, 30 min | AID 1645857 | Q96RU2 | inhibition, % at 25 µM | hit rate 3% among 47,000
USP30 block = blocks human USP30 ubiquitin-rhodamine cleavage; Q70CQ3; purified USP30, Ub-rhodamine cleavage fluorescence; inhibition, % at 25 µM; hit rate 5.3% among 47,000; AID 1645860
USP10 block = blocks human USP10 ubiquitin-rhodamine cleavage | Q14694 | purified USP10, Ub-rhodamine fluorescence, 60 min | inhibition, % at 20 µM | hit rate 1.1% among 47,000 | AID 1645856
* marks the source's active call; other numbers are inactive results; i = inactive; . = not tested or not shown. In the library only some 13% were active in any assay of this set; here they are far more common. No stated cut-off is given here; in the data, active means inhibition above about 30%; inactive means the rest.

SMILES	USP8 inh	USP7 inh	USP17 inh	USP28 block	USP30 block	USP10 block
NC(=O)c1cc2ccccc2nc1C1CCN(C(=O)CCN2CCOCC2)CC1	23	5	16	6	30	0
CCOC(=O)C(Cc1ccccc1)NC(=O)CCc1nnc2ccc(N(CC)CC)nn12 (centres undefined)	-104	-8	-14	-3	-16	-5
Cc1cc(O)c2c3c(c(O)cc2c1)C(=O)c1c(O)cccc1C3=O	-14	60*	63*	73*	-17	7
O=C(Nc1cccc(Oc2ccccc2)c1)c1ccc2nc[nH]c2c1	1	4	-1	34*	-9	1
CC1CCc2cc(F)ccc2N1S(=O)(=O)c1cc(Br)cnc1N (centres undefined)	10	7	17	34*	18	10
O=C(CCCCn1c(=O)c2ccccc2n(CC(=O)Nc2ccc3c(c2)OCCO3)c1=O)NCc1ccco1	3	7	16	14	27	43*
CCn1nnc2c(SCC(=O)N(C)c3ccccc3)ncnc21	-2	.	-2	.	.	-3
Cc1oc2ncn3nc(C(C)Oc4cccc5ccccc45)nc3c2c1C (centres undefined)	78*	-13	32*	-9	-144	-11
CCS(=O)(=O)N1CCc2cc(C(=O)Nc3ccc4c(c3)OCCO4)ccc21	4	2	5	93*	4	-2
Cn1c(=O)c2c(nc3n(-c4ccc(F)cc4)c(-c4ccc(Br)cc4)cn23)n(C)c1=O	4	-2	6	0	1	0
O=C(CCSc1ccccc1)Nc1ccc(Oc2ccccc2)cc1	13	12	42*	3	5	13
NS(=O)(=O)c1ccc(NC(=O)c2ccc3c(c2)CC(c2ccccc2)OC3=O)cc1 (centres undefined)	1	0	19	24	20	14
Cc1ccccc1OCCC(=O)NC(c1ccccc1)c1ccccc1	12	7	32*	10	21	0
O=C(Nc1ccc2[nH]c(=O)[nH]c2c1)c1cc2c(s1)CCCCC2	53*	7	26	14	-63	-9
NC(=O)c1cccc(-c2nccnc2C2CCCN(Cc3ccccn3)C2)c1 (centres undefined)	22	2	7	15	11	2
CCOc1ccc2[nH]c(=O)c(-c3nc4cc(C)ccn4c3NC(C)(C)C)cc2c1	-51	-3	-11	-143	-103	-5
Cc1ccc(NC(=O)Cc2nc(-c3ccccc3)n[nH]2)c(C)c1	-4	-8	-10	-16	-28	-6
CCOc1ccc(C(=O)Cn2c(=O)n(CC3CCCO3)c(=O)c3cc(OC)c(OC)cc32)cc1Cl (centres undefined)	-1	3	71*	6	13	-4
Cc1nc(SCC(=O)NC2CCCC2)c2oc3ccccc3c2n1	17	1	25	13	38*	-1
CCOc1cc2[nH]c(=O)n(Cc3ccc(C(=O)NCCCN4CCC(C)CC4)cc3)c(=O)c2cc1OCC	-1	-5	27	22	35*	-15
O=C(Cn1c(-c2ccccc2)ncc(C(=O)NC2CC2)c1=O)Nc1ccccc1	30*	11	36*	27	73*	25
Nc1ccccc1SC(CC(=O)c1ccc(Cl)cc1)c1ccsc1 (centres undefined)	73*	-5	53*	12	-16	7
CC1(c2ccc3c(c2)OCO3)NC(=O)N(CC(=O)c2c[nH]c3ccccc23)C1=O (centres undefined)	8	-8	-1	3	-31	-8
O=C(Cc1nnc(-c2cnccn2)o1)Nc1ccc(C(F)(F)F)cc1	55*	2	15	15	4	-1
COc1ccccc1-n1nnc(C(=O)Nc2ccc(Oc3ccccc3)cc2)c1C	8	13	6	52*	14	6
Cc1ccc(NC(=O)c2ccc3c(c2)N(C)CCS3)cc1	-4	0	9	.	.	1
COc1ccc(Sc2nc(-c3ccccn3)ncc2OC)cc1	3	-13	6	8	35*	3
CC(=O)c1ccc(N(C(=O)c2cnccn2)C(C(=O)NC2CCCCC2)c2ccc(F)cc2)cc1 (centres undefined)	-16	-8	-7	-13	-22	-1
CCOc1cc(C2Nc3ccccc3C(=O)N2c2ccc3c(c2)OCO3)ccc1O (centres undefined)	31*	-2	12	6	8	2
CC(=O)Nc1ccc(S(=O)(=O)N2CCC([C@@H]3NC(=O)N[C@H]4OCC[C@H]43)CC2)cc1	-37	5	4	0	11	-1
